Data reported in PubChem BioAssay (Tox21).
Unmarked numbers belong to inactive results. Results filed as inconclusive are left out. A call without a number means that no potency is given here. Calls of active or inactive are those of the source. Calls follow the shape of the dose curve; as a rule, active = well fitted curve in the direction sought with a large enough effect in the repeat runs; inconclusive = weak or mixed curves; inactive = no such curve, though single readings can be large; an effect the other way counts as inactive or inconclusive.

Columns and labels:
[1] = Caspase-3/7 induction in HepG2 cells by small molecules, qHTS cell viability counter screen (AID 1346981); also: series mostly up to about 92 µM; nearly all actives have a fitted effect of over 30% in size
Outline: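 In this quantitative HTS counter screen, compounds delivered in DMSO were left on unmodified HepG2 cells for 16 hr at 37 C. Viability was then determined fluorometrically with CellTiter-Fluor, in parallel with caspase-3/7 induction in the same wells.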

[2] = target: Nuclear receptor subfamily 1 group I member 2 (Homo sapiens) (UniProt O75469); experiment: Human pregnane X receptor (PXR) small molecule agonists, qHTS assay (AID 1346982); also: nearly all actives have a fitted effect of over 35% in size; also: potency is read from the fitted curve at half-maximal effect
Outline: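 Reporter HepG2 cells expressing PXR-Luc are cultured in charcoal-stripped FBS (5%), treated with compounds for 24 hr at 37 C, and assayed by ONE-Glo luminescence after 30 min at room temperature.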

[3] = target: Cytochrome P450 2C19 (Homo sapiens) (UniProt P33261); experiment: Cytochrome P450 Family 2 Subfamily C Member 19 (CYP2C19) small molecule antagonists: luciferase reporter qHTS assay (AID 1671197); also: nearly all actives have a fitted effect of over 65% in size; also: potency is read from the fitted curve at half-maximal effect
Outline: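 P450-Glo CYP2C19 screening system; proluciferin substrate; DMSO compound stocks; 10 min RT preincubation; NADPH regeneration, 1 h at 37C; luciferin detection reagent, 20 min RT; luminescence as RLU.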

[4] = target: Cytochrome P450 2C9 (Homo sapiens) (UniProt P11712); experiment: Cytochrome P450 Family 2 Subfamily C Member 9 (CYP2C9) small molecule antagonists: luciferase reporter qHTS assay (AID 1671198); also: nearly all actives have a fitted effect of over 50% in size; also: potency is read from the fitted curve at half-maximal effect
Outline: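 CYP2C9 activity was measured with a P450-Glo proluciferin substrate. Enzyme–substrate mix was held with compound for 10 min at room temperature, then NADPH regeneration solution was added for 1 h at 37C. Luciferin product was read as luminescence.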

[5] = target: Cytochrome P450 1A2 (Homo sapiens) (UniProt P05177); experiment: Cytochrome P450 Family 1 Subfamily A Member 2 (CYP1A2) small molecule antagonists: luciferase reporter qHTS assay (AID 1671199); also: nearly all actives have a fitted effect of over 50% in size; also: potency is read from the fitted curve at half-maximal effect
Outline: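 Steps: enzyme-substrate mix dispensed; test compounds and furafylline control pinned in; 10 min room temperature; NADPH regeneration solution added, 1 h; reaction stopped with luciferin detection reagent; luminescence read after 20 min.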

[6] = target: Cytochrome P450 3A4 (Homo sapiens) (UniProt P08684); experiment: Cytochrome P450 Family 3 Subfamily A Member 4 (CYP3A4) small molecule antagonists: luciferase reporter qHTS assay (AID 1671201); also: nearly all actives have a fitted effect of over 50% in size; also: potency is read from the fitted curve at half-maximal effect
Outline: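 Setup: enzyme-substrate mix, compound pin transfer, 10 min RT. Reaction: NADPH regeneration solution, 1 h RT. Readout: detection reagent stops turnover, luminescence measured after 20 min, expressed in relative luminescence units.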

[7] = Caspase-3/7 induction in HepG2 cells by small molecules, qHTS assay (AID 1346978); also: nearly all actives have a fitted effect of over 15% in size
Outline: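 Wild-type HepG2 cells (2,000/well) were settled 5 h at 37 C, 5% CO2, then exposed to compounds in DMSO for 17 h. Caspase-3/7 activity was read by luminescence 30 min after adding Caspase-Glo 3/7 reagent at room temperature.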

[8] = target: Cytochrome P450 2D6 (Homo sapiens) (UniProt P10635); experiment: Cytochrome P450 Family 2 Subfamily D Member 6 (CYP2D6) small molecule antagonists: luciferase reporter qHTS assay (AID 1671196); also: nearly all actives have a fitted effect of over 50% in size; also: potency is read from the fitted curve at half-maximal effect
Outline: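 Test chemicals meet CYP2D6 plus proluciferin substrate (10 min, RT); NADPH regenerating solution then drives turnover for 1 h. Detection reagent halts the reaction; luminescence measured after 20 min.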

[9] = target: Voltage-gated inwardly rectifying potassium channel KCNH2 (Homo sapiens) (UniProt Q12809); experiment: Human Ether-a-go-go-Related Gene (hERG) channel small molecule antagonists: fluorescence cell-based qHTS assay (AID 1671200); also: nearly all actives have a fitted effect of over 50% in size; also: potency is read from the fitted curve at half-maximal effect
Outline: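 Measured: Tl+ flux via fluorescence (480/540 nm) in hERG-expressing U2OS cells after 1 h dye loading at room temperature.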

[10] = Caspase-3/7 induction in CHO-K1 cells by small molecules, qHTS cell viability counter screen (AID 1346979); also: nearly all actives have a fitted effect of over 35% in size; also: potency is read from the fitted curve at half-maximal effect
Outline: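 To flag cytotoxic compounds, treated CHO-K1 wild-type cells were given CellTiter-Fluor at 16hr and read fluorescently after 1hr at 37C; the caspase-3/7 luminescence was measured in these same wells.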

[11] = target: Nuclear receptor subfamily 1 group I member 2 (Rattus norvegicus) (UniProt Q9R1A7); experiment: Rat pregnane X receptor (rPXR) activation by small molecules, qHTS assay (AID 1346983); conditions: rPXR luciferase reporter cells, One-Glo luminescence, 24 h; max activation: active compounds read high; also: nearly all actives have a fitted effect of over 20% in size
Outline: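 Cell-based rPXR luciferase reporter assay, 2,000 cells per well, rested 5hr at 37 C before compound addition in DMSO, then 24 hr at 37 C. One-Glo reagent was added and luminescence read after 30 min at room temperature.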

[12] = target: Nuclear receptor subfamily 1 group I member 2 (Homo sapiens) (UniProt O75469); experiment: CYP3A4 induction through human pregnane X receptor (PXR) by small molecules, qHTS assay (AID 1346984); also: nearly all actives have a fitted effect of over 40% in size
Outline: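 Induction measured in HepG2-based DPX-2 cells co-expressing human PXR and a CYP3A4 promoter-driven luciferase. After a 24-hour compound exposure, cells received CYP3A4 luciferin substrate at 3uM final for 3 hours, and light output was then recorded.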

[13] = target: Nuclear receptor subfamily 1 group I member 2 (Homo sapiens) (UniProt O75469); experiment: Human pregnane X receptor (PXR) activation by small molecules, qHTS assay (AID 1346985); also: nearly all actives have a fitted effect of over 40% in size
Outline: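 DPX-2 cells (HepG2 co-transfected with a PXR response element and a CYP3A4-promoter luciferase construct) were seeded at 2,000 per well, rested 5 hr at 37C, then exposed to DMSO-dissolved compounds for 24 hr. Activation was read as luciferase luminescence.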

[14] = Caspase-3/7 induction in CHO-K1 cells by small molecules, qHTS assay (AID 1346980); also: nearly all actives have a fitted effect of over 15% in size
Outline: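 Wild-type cells were seeded at 1,500 per well and settled 5 hr at 37 C, 5% CO2, then exposed to DMSO-dissolved compounds for 17 hr. Caspase-Glo 3/7 reagent was added, and luminescence was read after 30min at room temperature.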

Sequence of Cytochrome P450 1A2 (Homo sapiens) (P05177 whole entry, looked up): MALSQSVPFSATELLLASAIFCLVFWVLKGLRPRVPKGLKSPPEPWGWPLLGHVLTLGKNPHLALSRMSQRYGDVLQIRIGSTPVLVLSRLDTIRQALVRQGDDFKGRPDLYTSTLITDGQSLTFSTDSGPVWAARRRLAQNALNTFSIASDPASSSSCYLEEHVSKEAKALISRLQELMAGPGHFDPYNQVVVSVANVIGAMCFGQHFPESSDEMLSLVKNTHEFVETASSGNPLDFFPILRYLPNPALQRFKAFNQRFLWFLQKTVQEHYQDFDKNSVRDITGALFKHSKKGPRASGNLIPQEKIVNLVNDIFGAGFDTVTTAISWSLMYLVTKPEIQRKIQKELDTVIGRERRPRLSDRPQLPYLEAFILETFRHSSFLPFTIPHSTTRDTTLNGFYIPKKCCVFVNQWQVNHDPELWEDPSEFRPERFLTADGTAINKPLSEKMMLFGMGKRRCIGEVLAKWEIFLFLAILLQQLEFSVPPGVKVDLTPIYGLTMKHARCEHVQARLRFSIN
Sequence of Cytochrome P450 2C9 (Homo sapiens) (P11712 whole entry, looked up): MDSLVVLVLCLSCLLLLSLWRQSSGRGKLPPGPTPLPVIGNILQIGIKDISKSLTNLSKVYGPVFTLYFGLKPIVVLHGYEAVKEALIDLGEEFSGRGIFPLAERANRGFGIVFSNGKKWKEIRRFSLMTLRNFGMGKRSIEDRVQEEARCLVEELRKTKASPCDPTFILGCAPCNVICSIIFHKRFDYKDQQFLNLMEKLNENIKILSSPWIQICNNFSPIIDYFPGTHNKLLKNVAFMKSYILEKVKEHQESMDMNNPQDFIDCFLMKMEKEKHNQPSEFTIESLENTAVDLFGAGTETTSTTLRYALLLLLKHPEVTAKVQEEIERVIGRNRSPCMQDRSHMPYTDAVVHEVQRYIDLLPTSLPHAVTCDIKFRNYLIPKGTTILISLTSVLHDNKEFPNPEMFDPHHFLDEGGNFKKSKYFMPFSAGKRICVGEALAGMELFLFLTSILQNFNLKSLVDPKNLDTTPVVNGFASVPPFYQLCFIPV
Sequence of Nuclear receptor subfamily 1 group I member 2 (Homo sapiens) (O75469 whole entry, looked up): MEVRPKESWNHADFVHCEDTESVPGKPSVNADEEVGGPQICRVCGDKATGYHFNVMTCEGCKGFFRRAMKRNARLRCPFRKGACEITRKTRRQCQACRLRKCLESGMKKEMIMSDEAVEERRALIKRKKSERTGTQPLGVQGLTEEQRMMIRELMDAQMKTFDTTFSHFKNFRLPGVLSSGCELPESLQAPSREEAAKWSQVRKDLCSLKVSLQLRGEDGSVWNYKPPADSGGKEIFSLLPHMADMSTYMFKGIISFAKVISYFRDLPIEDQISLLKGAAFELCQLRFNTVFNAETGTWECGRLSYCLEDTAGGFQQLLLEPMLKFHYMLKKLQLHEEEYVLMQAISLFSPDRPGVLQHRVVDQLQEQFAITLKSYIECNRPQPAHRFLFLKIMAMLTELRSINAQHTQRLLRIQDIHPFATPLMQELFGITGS
Sequence of Voltage-gated inwardly rectifying potassium channel KCNH2 (Homo sapiens) (Q12809 whole entry, looked up): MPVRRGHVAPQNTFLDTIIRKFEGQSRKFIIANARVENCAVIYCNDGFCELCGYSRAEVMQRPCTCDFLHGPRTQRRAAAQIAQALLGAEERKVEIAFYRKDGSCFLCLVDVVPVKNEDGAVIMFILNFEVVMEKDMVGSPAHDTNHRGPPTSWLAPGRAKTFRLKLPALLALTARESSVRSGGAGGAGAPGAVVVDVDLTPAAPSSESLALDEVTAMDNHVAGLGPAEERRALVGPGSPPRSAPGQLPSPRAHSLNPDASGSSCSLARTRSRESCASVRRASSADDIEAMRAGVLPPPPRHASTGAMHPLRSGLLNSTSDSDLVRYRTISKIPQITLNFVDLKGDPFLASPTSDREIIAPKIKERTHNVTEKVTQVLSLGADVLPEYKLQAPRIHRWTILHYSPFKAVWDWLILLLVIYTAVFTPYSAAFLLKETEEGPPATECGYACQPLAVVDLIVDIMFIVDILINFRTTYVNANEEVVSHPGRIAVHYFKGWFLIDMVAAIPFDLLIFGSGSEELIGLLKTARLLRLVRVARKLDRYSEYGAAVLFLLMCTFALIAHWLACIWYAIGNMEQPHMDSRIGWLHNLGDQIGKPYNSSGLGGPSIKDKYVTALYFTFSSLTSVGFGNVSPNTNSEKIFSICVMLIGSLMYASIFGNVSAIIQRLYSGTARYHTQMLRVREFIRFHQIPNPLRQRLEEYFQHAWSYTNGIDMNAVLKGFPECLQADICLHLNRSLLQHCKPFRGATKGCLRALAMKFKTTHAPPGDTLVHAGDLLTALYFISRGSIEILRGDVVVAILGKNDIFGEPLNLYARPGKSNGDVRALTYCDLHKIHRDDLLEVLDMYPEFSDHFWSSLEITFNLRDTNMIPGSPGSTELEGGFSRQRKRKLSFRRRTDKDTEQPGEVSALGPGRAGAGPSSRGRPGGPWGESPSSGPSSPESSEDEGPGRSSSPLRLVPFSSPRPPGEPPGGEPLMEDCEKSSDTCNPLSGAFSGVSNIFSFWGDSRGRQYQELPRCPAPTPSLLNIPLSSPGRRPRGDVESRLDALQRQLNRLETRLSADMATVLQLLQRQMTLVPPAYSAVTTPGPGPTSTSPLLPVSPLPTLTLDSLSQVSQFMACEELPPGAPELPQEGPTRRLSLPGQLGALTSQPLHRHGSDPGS
Sequence of Cytochrome P450 3A4 (Homo sapiens) (P08684 whole entry, looked up): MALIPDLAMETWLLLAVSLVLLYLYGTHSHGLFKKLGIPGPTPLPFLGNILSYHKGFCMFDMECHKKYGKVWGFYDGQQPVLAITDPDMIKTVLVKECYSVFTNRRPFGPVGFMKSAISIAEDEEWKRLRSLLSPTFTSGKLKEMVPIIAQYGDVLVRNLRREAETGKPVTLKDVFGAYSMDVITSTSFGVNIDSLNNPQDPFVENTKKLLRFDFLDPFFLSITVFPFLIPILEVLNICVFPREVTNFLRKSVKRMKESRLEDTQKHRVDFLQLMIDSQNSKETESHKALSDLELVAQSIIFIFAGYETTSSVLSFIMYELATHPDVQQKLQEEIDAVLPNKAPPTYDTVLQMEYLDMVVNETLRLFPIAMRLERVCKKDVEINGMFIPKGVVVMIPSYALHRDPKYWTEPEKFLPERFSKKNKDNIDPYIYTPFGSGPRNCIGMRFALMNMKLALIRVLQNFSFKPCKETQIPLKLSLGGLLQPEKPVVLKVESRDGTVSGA
Sequence of Cytochrome P450 2D6 (Homo sapiens) (P10635 whole entry, looked up): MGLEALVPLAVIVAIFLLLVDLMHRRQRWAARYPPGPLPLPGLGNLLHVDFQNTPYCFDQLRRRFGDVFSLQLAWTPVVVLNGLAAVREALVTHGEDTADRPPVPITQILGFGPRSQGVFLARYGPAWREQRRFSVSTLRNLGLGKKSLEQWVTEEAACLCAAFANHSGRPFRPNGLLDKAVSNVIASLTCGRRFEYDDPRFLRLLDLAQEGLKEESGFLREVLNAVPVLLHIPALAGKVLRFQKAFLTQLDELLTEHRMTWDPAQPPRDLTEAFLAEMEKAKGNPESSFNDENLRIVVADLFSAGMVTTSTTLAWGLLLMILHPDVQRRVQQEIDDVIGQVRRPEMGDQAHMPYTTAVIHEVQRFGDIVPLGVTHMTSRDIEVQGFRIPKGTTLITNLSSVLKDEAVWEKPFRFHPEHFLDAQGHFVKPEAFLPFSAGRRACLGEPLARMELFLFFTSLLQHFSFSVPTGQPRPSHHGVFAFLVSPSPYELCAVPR
Sequence of Cytochrome P450 2C19 (Homo sapiens) (P33261 whole entry, looked up): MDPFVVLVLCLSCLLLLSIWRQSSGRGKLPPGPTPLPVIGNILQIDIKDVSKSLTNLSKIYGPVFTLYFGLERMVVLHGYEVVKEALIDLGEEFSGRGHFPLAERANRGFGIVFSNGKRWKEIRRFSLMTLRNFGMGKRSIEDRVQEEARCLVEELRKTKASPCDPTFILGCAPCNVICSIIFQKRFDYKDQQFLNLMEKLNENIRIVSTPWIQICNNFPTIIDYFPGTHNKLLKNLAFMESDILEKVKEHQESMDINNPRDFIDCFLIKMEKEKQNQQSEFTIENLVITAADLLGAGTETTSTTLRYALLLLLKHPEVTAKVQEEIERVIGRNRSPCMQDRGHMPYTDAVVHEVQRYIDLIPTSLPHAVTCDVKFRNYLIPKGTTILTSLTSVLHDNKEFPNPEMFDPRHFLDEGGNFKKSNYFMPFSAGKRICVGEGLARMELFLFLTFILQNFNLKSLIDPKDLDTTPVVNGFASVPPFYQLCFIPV
Sequence of Nuclear receptor subfamily 1 group I member 2 (Rattus norvegicus) (Q9R1A7 whole entry, looked up): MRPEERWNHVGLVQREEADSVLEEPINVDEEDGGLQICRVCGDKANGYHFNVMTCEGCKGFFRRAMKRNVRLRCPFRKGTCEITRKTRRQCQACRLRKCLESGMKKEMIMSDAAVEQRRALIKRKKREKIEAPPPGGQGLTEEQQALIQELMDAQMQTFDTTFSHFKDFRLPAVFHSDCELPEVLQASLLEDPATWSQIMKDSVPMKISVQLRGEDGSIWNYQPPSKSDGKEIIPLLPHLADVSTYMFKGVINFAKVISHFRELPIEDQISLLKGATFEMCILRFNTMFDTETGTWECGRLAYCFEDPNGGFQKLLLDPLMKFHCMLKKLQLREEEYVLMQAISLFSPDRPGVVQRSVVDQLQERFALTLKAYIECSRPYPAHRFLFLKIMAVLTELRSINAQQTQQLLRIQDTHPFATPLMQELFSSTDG

| SMILES | Potency [1] | Potency [2] | Potency [3] | Potency [4] | Potency [5] | Potency [6] | Potency [7] | Potency [8] | Potency [9] | Potency [10] | max activation [11] | Potency [12] | Potency [13] | outcome [14] |
| --- | --- | --- | --- | --- | --- | --- | --- | --- | --- | --- | --- | --- | --- | --- |
| CCCCC/C(=C\c1ccccc1)CO | inactive | inactive | 1.76 µM (active) | 39.4 µM (active) | 3.94 µM (active) | inactive |  |  |  |  |  |  |  |  |
| NC(=O)N(O)[C@@H]1COc2cc(OCc3ccccc3)ccc21 | inactive | 12.2 µM (active) | 5.03 µM (active) | 7.96 µM (active) | 5.03 µM (active) | 2.52 µM (active) | inactive | 10 µM (active) | inactive |  |  |  |  |  |
| COc1ccc([C@@H]2Sc3ccccc3NC(=O)[C@@H]2O)cc1 | inactive | inactive | 21.9 µM (active) | 17.4 µM (active) |  | inactive | inactive |  | inactive |  |  |  |  |  |
| CCN(Cc1cccc(S(=O)(=O)O)c1)c1ccc(C(=C2C=CC(=[N+](CC)Cc3cccc(S(=O)(=O)[O-])c3)C=C2)c2ccccc2)cc1 |  | inactive | 62.8 µM (active) | 28 µM (active) | inactive |  | inactive |  | inactive |  |  |  |  |  |
| COc1cc2ncnc(Nc3ccc(F)c(Cl)c3)c2cc1OCCCN1CCOCC1 |  | inactive | 38.9 µM (active) | inactive | inactive |  |  | 13.8 µM (active) | inactive | 29.8 µM (active) |  |  |  |  |
| Cc1c(C(=O)NN2CCCCC2)nn(-c2ccc(Cl)cc2Cl)c1-c1ccc(Cl)cc1 |  |  | inactive |  | inactive | inactive | inactive |  | 2.13 µM (active) |  | -8.23% | inactive | inactive |  |
| CC1C2CC(CC2C2CCCC(O)C2)C1(C)C (stereo not drawn) | inactive | inactive | 35.6 µM (active) | 35.6 µM (active) |  |  |  | inactive | 24.5 µM (active) | 68.6 µM (active) |  |  |  | inactive |
| CCC(Cc1ccccc1)(C(=O)c1ccc(N2CCOCC2)cc1)N(C)C (stereo not drawn) |  | 30.6 µM (active) | 39.9 µM (active) | 35.6 µM (active) | inactive |  | inactive |  | 13.8 µM (active) |  |  |  |  | inactive |
| CCC1(C)CC(=O)NC1=O (stereo not drawn) | inactive | inactive | inactive | inactive | inactive |  | inactive |  | inactive |  |  | inactive | inactive |  |
| CN(C)CCOC1=Cc2ccccc2Sc2ccc(Cl)cc21 | inactive | inactive | inactive | inactive | 18.2 µM (active) |  |  |  |  |  |  |  |  | inactive |
| CCCc1c(OCCCOc2ccc(OCC(=O)O)cc2)ccc(C(C)=O)c1O | inactive |  |  | 8.94 µM (active) |  | inactive | inactive |  | inactive |  |  |  |  | inactive |
| CC(CCc1ccc2c(c1)OCO2)NN (stereo not drawn) | inactive | inactive | 38.9 µM (active) | 15.5 µM (active) | 1.44 µM (active) |  | inactive |  | inactive |  |  |  |  |  |
| COc1cc2c(N3CCN(C(=O)Nc4ccc(OC(C)C)cc4)CC3)ncnc2cc1OCCCN1CCCCC1 |  | inactive | inactive | inactive | inactive |  | inactive | 15.5 µM (active) |  |  |  |  |  |  |
| C=CC(C)(C)CC(=O)OC |  | 68.8 µM (active) | 35.7 µM (active) | 35.7 µM (active) | 20.1 µM (active) | 63.5 µM (active) | inactive |  | inactive |  |  |  |  | inactive |
| CCc1c2c(nc3ccc(OC(=O)N4CCC(N5CCCCC5)CC4)cc13)-c1cc3c(c(=O)n1C2)COC(=O)[C@]3(O)CC |  | inactive | inactive | inactive | inactive |  |  |  | inactive | inactive |  | inactive | inactive | inactive |
| c1cnc2c(n1)CCCC2 | inactive | inactive | inactive | inactive | inactive | inactive | inactive | inactive | inactive |  |  |  |  |  |
| COC(OC)(C(=O)c1ccccc1)c1ccccc1 | inactive | 24.3 µM (active) | 10 µM (active) | 20 µM (active) | inactive | inactive | inactive |  | inactive |  |  |  |  |  |
| NC(=O)Cn1c(=O)cc(CCN2CCN(c3nccc4sccc34)CC2)c2ccc(F)cc21 |  | inactive |  | 63.3 µM (active) | inactive | 5.64 µM (active) | inactive | 35.6 µM (active) | inactive |  |  |  |  |  |
